# According to PubChem BioAssay (Tox21):
# A number with no mark means an inactive call. Records with an inconclusive call do not appear. A call without a number means that no potency is given here. The source made the active and inactive calls. Unless noted, the call rests on the fitted dose curve; in most records, active means well fitted curve in the direction sought with a large enough effect in the repeat runs; inconclusive means weak or mixed curves; inactive means no such curve, though single readings can be large; an effect the other way counts as inactive or inconclusive.
# Assays:
# [1] = target: Progesterone receptor (Homo sapiens) (UniProt P06401); assay: qHTS assay to identify small molecule agonists of the progesterone receptor (PR) signaling pathway (AID 1346784; calls by dose curve; further: nearly all actives have a fitted effect of over 30% in size)
# Outline: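 Agonist qHTS: compounds pinned onto 3,000 PR-UAS-bla HEK 293T cells per well in charcoal-stripped serum medium, 16hr at 37C, then beta-lactamase activity measured by LiveBLAzer FRET fluorescence after 2 hours at room temperature.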
# [2] = target: Progesterone receptor (Homo sapiens) (UniProt P06401); assay: qHTS assay to identify small molecule antagonists of the progesterone receptor (PR) signaling pathway (AID 1346795; active means well fitted inhibition curve with a large enough effect in the signal ratio in the repeat runs, not every such curve was filed as active; the % refers to the signal ratio; further: potency means the concentration at half of the fitted maximal effect)
# Outline: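 Antagonist mode with agonist R5020 at 1 nM final and 16 hr incubation at 37C. Reporter was beta-lactamase driven by UAS in HEK293T (PR-UAS-bla), 2% charcoal-stripped serum; signal from LiveBLAzer FRET substrate, 2 hr at room temperature.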
# [3] = qHTS assay to identify small molecule antagonists of the progesterone receptor (PR) signaling pathway - cell viability counter screen (AID 1346798); further: series mostly up to about 92 µM; nearly all actives have a fitted effect of over 50% in size
# Outline: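 Cytotoxicity read as CellTiter-Glo luminescence (30 min, room temperature) in the same wells as the beta-lactamase readout. HEK293T PR-UAS-bla cells in charcoal-stripped 2% FBS received compound and R5020, then 16 h at 37C, 5% CO2.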
# [4] = qHTS assay to identify small molecule agonists of the progesterone receptor (PR) signaling pathway - cell viability counter screen (AID 1346799; calls by dose curve; further: nearly all actives have a fitted effect of over 45% in size)
# Outline: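 Cytotoxicity measured by CellTiter-Glo luminescence (30 min, RT) in the same wells as the PR beta-lactamase agonist read. Those HEK293T cells had 16 h compound treatment at 37 C in 2% charcoal-stripped FBS medium.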
# [5] = qHTS assay to identify small molecule antagonists of the TGF-beta/Smad signaling pathway - cell viability counter screen (AID 1346824); further: nearly all actives have a fitted effect of over 50% in size
# Outline: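 SBE-bla HEK 293T cells were plated overnight at 37 C, then given compounds in DMSO plus TGF-beta1 (added as 0.25 ng/mL solution) for 5 hr. After the bla read, CellTiter-Glo was added to the same wells and luminescence read after 30 min at room temperature.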
# [6] = qHTS assay to identify small molecule agonists of the TGF-beta/Smad signaling pathway - cell viability counter screen (AID 1346829); further: top concentration of the series differs between compounds; nearly all actives have a fitted effect of over 45% in size
# Outline: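 CellTiter-Glo luminescence readout; SBE-bla HEK 293T cells, overnight plating, compound 5 hr at 37 C/5% CO2, then bla substrate 2 hr RT, then CellTiter-Glo 30 min RT.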
# [7] = qHTS assay to identify small molecule agonists of the TGF-beta/Smad signaling pathway (AID 1346859; active means well fitted activation curve with a large enough effect in the signal ratio in the repeat runs, not every such curve was filed as active; the % refers to the signal ratio; further: series mostly up to about 77 µM)
# Outline: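 Fluorescence (ex 405 nm; em 460 and 530 nm) was read 2 h after LiveBLAzer FRET substrate at RT. The preceding compound treatment of overnight-plated SBE-bla HEK293T cells lasted 5 h at 37 C.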
# [8] = target: Thyrotropin-releasing hormone receptor (Homo sapiens) (UniProt P34981); assay: qHTS assay to identify small molecule antagonists of the thyrotropin-releasing hormone receptor (TRHR) signaling pathway (AID 1346877; active means well fitted inhibition curve with a large enough effect in the repeat runs, not every such curve was filed as active; further: series mostly up to about 51 µM)
# Outline: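 Cells (TRHR-HEK293) are plated and kept 18 h at 37 °C/5% CO2. A calcium-sensitive dye is added for 2 h, compound follows for 5 min at room temperature, and TRH is then given at 1 nM final.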
# [9] = target: Thyrotropin-releasing hormone receptor (Homo sapiens) (UniProt P34981); assay: qHTS assay to identify small molecule agonists of the thyrotropin-releasing hormone receptor (TRHR) signaling pathway (AID 1346891; calls by dose curve; further: series mostly up to about 58 µM)
# Outline: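 Agonist-mode intracellular calcium readout: kinetic fluorescence over 3 min at 1 s intervals after compound addition to TRHR-HEK293 cells (18 h seeded, 2 h dye-loaded at 37 C). Fifteen concentrations, triplicates.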
# [10] = Human pregnane X receptor (PXR) small molecule agonists, qHTS cell viability counter screen (AID 1346977); further: nearly all actives have a fitted effect of over 50% in size
# Outline: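 Same-well viability read: CellTiter-Fluor added after 23 hr compound exposure, fluorescence measured 1 hr later. Cells were PXR-Luc HepG2 seeded at 2,000/well in 5% charcoal-stripped FBS medium, rested 5 hr before dosing at 37 C.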
# Thyrotropin-releasing hormone receptor (Homo sapiens), sequence (P34981 whole entry, looked up): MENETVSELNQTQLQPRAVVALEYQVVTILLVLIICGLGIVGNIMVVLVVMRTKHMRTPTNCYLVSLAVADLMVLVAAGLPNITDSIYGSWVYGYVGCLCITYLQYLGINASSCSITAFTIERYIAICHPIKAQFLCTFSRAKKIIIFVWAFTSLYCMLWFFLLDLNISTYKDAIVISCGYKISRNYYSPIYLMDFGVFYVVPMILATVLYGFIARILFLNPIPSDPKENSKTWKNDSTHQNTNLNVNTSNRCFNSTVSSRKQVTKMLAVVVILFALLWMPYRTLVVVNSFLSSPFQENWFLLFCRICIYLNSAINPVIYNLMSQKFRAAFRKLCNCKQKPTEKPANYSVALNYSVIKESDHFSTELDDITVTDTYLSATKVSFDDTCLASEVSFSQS
# Progesterone receptor (Homo sapiens), sequence (P06401 whole entry, looked up): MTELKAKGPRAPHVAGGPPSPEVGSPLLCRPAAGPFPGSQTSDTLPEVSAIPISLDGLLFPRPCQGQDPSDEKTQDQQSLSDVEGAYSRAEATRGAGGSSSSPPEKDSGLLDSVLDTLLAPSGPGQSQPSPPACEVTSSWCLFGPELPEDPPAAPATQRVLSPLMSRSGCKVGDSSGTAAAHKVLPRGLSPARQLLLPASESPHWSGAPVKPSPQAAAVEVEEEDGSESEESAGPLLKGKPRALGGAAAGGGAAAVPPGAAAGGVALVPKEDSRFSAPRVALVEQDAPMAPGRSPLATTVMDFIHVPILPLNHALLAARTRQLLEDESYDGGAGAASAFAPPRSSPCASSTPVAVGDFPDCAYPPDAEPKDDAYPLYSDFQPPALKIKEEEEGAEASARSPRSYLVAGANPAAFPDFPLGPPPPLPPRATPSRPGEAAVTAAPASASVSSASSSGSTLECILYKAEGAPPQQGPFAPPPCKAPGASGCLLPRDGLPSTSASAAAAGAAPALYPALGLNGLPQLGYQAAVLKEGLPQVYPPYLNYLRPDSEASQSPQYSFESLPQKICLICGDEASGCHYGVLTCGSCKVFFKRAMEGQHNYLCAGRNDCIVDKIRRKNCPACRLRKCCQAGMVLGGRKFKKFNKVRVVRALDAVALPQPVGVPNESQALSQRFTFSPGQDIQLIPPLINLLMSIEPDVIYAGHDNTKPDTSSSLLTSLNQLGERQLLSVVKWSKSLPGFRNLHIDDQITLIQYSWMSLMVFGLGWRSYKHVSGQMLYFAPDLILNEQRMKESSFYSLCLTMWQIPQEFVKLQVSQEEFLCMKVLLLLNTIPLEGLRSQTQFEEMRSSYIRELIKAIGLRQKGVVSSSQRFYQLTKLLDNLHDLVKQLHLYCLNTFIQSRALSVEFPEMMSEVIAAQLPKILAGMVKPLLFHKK
SMILES,outcome [1],Potency [2],Potency [3],Potency [4],Potency [5],Potency [6],outcome [7],outcome [8],Potency [9],Potency [10],activation [1],"activity change, negative = inhibition [2]","activity change, negative = cytotoxicity [3]","activity change, negative = cytotoxicity [4]","activity change, negative = cytotoxicity [6]",activation [7],activation [9],"activity change, negative = cytotoxicity [10]"
CCCCCCOC(=O)CCC,inactive,inactive,inactive,inactive,inactive,inactive,inactive,inactive,inactive,inactive,–,–,–,–,–,–,–,–
O=C(Cl)c1c(Cl)cccc1Cl,inactive,inactive,inactive,inactive,inactive,inactive,inactive,inactive,inactive,inactive,–,–,–,–,–,–,–,–
CC(C)(C)c1ccc(S)cc1,inactive,inactive,inactive,inactive,inactive,inactive,inactive,inactive,inactive,inactive,–,–,–,–,–,–,–,–
Cc1ccc(C(=O)C(C)CN2CCCCC2)cc1 (stereo not drawn),inactive,inactive,inactive,inactive,inactive,inactive,inactive,inactive,inactive,inactive,–,–,–,–,–,–,–,–
C[Si](C)O[Si](C)(C)O[Si](C)(C)O[Si](C)C,inactive,inactive,inactive,inactive,inactive,inactive,inactive,inactive,inactive,inactive,–,–,–,–,–,–,–,–
O=[N+]([O-])c1cccc(Cl)c1Cl,inactive,inactive,inactive,inactive,inactive,inactive,inactive,inactive,inactive,inactive,–,–,–,–,–,–,–,–
C1CCC2OC2C1 (stereo not drawn),inactive,inactive,inactive,inactive,inactive,inactive,inactive,–,inactive,inactive,–,–,–,–,–,–,–,–
C=CC(=O)OCCOC(=O)CCC(=O)O,inactive,inactive,inactive,inactive,inactive,inactive,inactive,–,inactive,inactive,–,–,–,–,–,–,–,–
O=C(CC(=O)c1ccccc1)c1ccccc1,inactive,65.7 µM (active),inactive,inactive,inactive,inactive,inactive,–,–,–,–,–,–,–,–,–,–,–
CC(C)CCCCCCOC(=O)c1ccc(C(=O)OCCCCCCC(C)C)c(C(=O)OCCCCCCC(C)C)c1,inactive,inactive,inactive,inactive,inactive,inactive,inactive,inactive,inactive,inactive,–,–,–,–,–,–,–,–
CCCCOC(=O)c1ccccc1C(=O)OCC(CC)CCCC (stereo not drawn),inactive,48.6 µM (active),inactive,inactive,inactive,inactive,inactive,inactive,inactive,inactive,–,–,–,–,–,–,–,–
CCCCOc1cc(C(=O)OCCN(CC)CC)ccc1N,inactive,inactive,inactive,inactive,inactive,inactive,inactive,inactive,inactive,inactive,–,–,–,–,–,–,–,–
CCN(CC)CCOC(=O)C1(c2ccccc2)CCCC1,inactive,inactive,inactive,inactive,inactive,inactive,inactive,inactive,inactive,inactive,–,–,–,–,–,–,–,–
O=C1CCCCCO1,inactive,inactive,inactive,inactive,inactive,inactive,inactive,inactive,inactive,inactive,–,–,–,–,–,–,–,–
CCCCCCCCN(C)C,inactive,inactive,inactive,inactive,inactive,inactive,inactive,inactive,inactive,inactive,–,–,–,–,–,–,–,–
CCCCCc1ccc(N)cc1,inactive,inactive,inactive,inactive,–,inactive,inactive,inactive,inactive,inactive,–,–,–,–,–,–,–,–
Cc1cc(CC(=O)O)c(C)n1-c1ccc(Cl)cc1,inactive,inactive,inactive,inactive,–,inactive,inactive,inactive,inactive,inactive,–,–,–,–,–,–,–,–
CCN(CC)C(C)=O,inactive,inactive,inactive,inactive,–,inactive,inactive,inactive,inactive,inactive,–,–,–,–,–,–,–,–
CC(C)(C)c1cc(CCC(=O)OCC(COC(=O)CCc2cc(C(C)(C)C)c(O)c(C(C)(C)C)c2)(COC(=O)CCc2cc(C(C)(C)C)c(O)c(C(C)(C)C)c2)COC(=O)CCc2cc(C(C)(C)C)c(O)c(C(C)(C)C)c2)cc(C(C)(C)C)c1O,inactive,inactive,inactive,inactive,–,inactive,inactive,inactive,inactive,inactive,–,–,–,–,–,–,–,–
N[C@H]1C(O)O[C@H](CO)[C@H](O)[C@@H]1O (stereo partly drawn),inactive,inactive,inactive,inactive,inactive,inactive,inactive,–,inactive,inactive,–,–,–,–,–,–,–,–
CCN(CCO)CCCC(C)Nc1ccnc2cc(Cl)ccc12 (stereo not drawn),–,–,–,–,–,–,–,–,–,–,-0.495% [at 8.39 µM],1.96% [at 8.39 µM],-13% [at 8.39 µM],-10.8% [at 8.39 µM],2.66% [at 6.97 µM],-1.21% [at 6.97 µM],0.0624% [at 5.23 µM],4.23% [at 8.39 µM]
CCCCCCCCCCCCCCC1CO1 (stereo not drawn),inactive,inactive,inactive,inactive,–,inactive,inactive,inactive,inactive,inactive,–,–,–,–,–,–,–,–
CC[C@]12CCCN3CCc4c(n(c5ccccc45)C(=O)C1)[C@@H]32,inactive,13.3 µM (active),inactive,inactive,inactive,inactive,inactive,–,–,inactive,–,–,–,–,–,–,–,–
CC(C)(Oc1ccc(Cl)cc1)C(=O)OCCCOC(=O)C(C)(C)Oc1ccc(Cl)cc1,inactive,inactive,inactive,inactive,inactive,inactive,inactive,–,inactive,inactive,–,–,–,–,–,–,–,–
CCCCCC(CO)CCC (stereo not drawn),inactive,inactive,inactive,inactive,inactive,–,inactive,inactive,inactive,inactive,–,–,–,–,–,–,–,–
